The record followed here is PubChem BioAssay AID1063 (University of Pittsburgh Molecular Library Screening Center, 2008).

A word on the inhibition: it is the relative decrease from the control value, in per cent.

The structures appear in SMILES notation. The campaign covered roughly 200,000 compounds. About 18,000 (9%) were called active. Shown is part of a subset that was picked to be rich in actives. Values without a mark were called inactive. Cut-off read from the data, not from the text of the source: active = inhibition above about 50%; inactive = the rest.

The nature of the assay: antileishmanial activity against promastigotes – primary screen (AID 1063).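 Note: promastigotes grown with compound for 44 hours at 28 °C.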 The conditions noted are these: Leishmania major promastigotes, resazurin fluorescence viability; at 10 µM; hits give high values. In general terms: Resazurin is reduced to fluorescent resorufin, in cell work by metabolically active cells.
On to `COc1ccc(NC(=S)NCc2cccs2)c(OC)c1`, for which the inhibition was 53.3% (active).

Regarding `CCCCc1nc(NCCN)c(C#N)c2c1CSC(C)(C)C2`, the inhibition was 100% (active).

Turning to `COc1ccccc1-c1noc(CSc2nc(C)cc(=O)[nH]2)n1`, the inhibition was -6.37%.

Take `COc1cc([N+](=O)[O-])ccc1NC(=O)CN1CCCC1`: the inhibition was -4.3%.

On to `O=C(C1=C[C@H](c2ccc(C(F)(F)F)cc2)C[C@H](OCc2ccc(CO)cc2)O1)N1CCN(Cc2ccccc2)CC1`, for which the inhibition is 25.6%.

For `CNC(=O)C(=O)N/N=C/c1ccccn1`, the inhibition is -7.18%.

Take `CCCN(C(=O)CSc1nnnn1C)c1c(N)n(Cc2ccccc2)c(=O)[nH]c1=O`: the inhibition is -5.81%.

On to `CCCCN(C(=O)c1ccc(OC(F)(F)F)cc1)c1c(N)n(CCC)c(=O)[nH]c1=O`, for which the inhibition was -4.12%.

For the compound `Cn1cnc([N+](=O)[O-])c1Sc1ccccc1`, the inhibition is 51.5% (active).

With `CCC(=O)Nc1ccc2nc(C)n(Cc3ccccc3Cl)c(=O)c2c1`, the inhibition is 4.75%.

In the case of `CN1CCN(C(=O)N2c3ccccc3CCc3ccccc32)CC1`, the inhibition is -0.1%.

Take `C=CCOC(=O)C1=C(C)N=C2SCCC(=O)N2C1/C=C/c1ccccc1OC` (stereo unspecified): the inhibition is 7.43%.

With `CC(=O)c1sc(NC(=O)CCCOc2ccccc2C)nc1C`, the inhibition is -7.25%.

Take `O=C(N/N=C/c1ccc2c(c1)OCO2)c1ccc(Cn2cc([N+](=O)[O-])cn2)o1`: the inhibition was 87% (active).

As to `COc1ccc(C2CC(c3ccc(Cl)cc3Cl)Nc3nc(N)nn32)cc1OC` (stereo unspecified), the inhibition is -5%.

Turning to `COc1ccccc1-c1nnc(NC(=O)c2ccc3ncsc3c2)o1`, the inhibition was 80.7% (active).

Take `COc1cccc(/C=C/C(=O)Nc2ccc3c(c2)OCCO3)c1`: the inhibition was 13.7%.

For the compound `O=C1CCCC2=C1C(c1cccs1)CC(=O)N2c1ccc(F)cc1` (stereo unspecified), the inhibition is 4.07%.

For the compound `COc1cccc(C(=O)Nc2cccnc2)c1OC`, the inhibition was -4.33%.

Take `CCCOCC(O)CC(CC)C(=O)NNC(=S)Nc1ccccc1` (stereo unspecified): the inhibition was -2.02%.

On to `Cn1c(N)c(C(=O)COC(=O)/C=C/c2ccc(OC(F)F)cc2)c(=O)n(C)c1=O`, for which the inhibition was -9.55%.

For `Cn1c(=O)c2c(ncn2CCc2ccccc2)n(C)c1=O`, the inhibition was -0.5%.

Regarding `CC1(C)C2CC=C(/C=N/NC(=O)C3CC3)C1C2` (stereo unspecified), the inhibition is 99.3% (active).

Regarding `Cc1cc(C(=O)N/N=C\C(Br)=C\c2ccccc2)c(C)o1`, the inhibition is 12.7%.

As to `Oc1cccc(C2c3[nH]c4ccccc4c3CCN2Cc2cnn(-c3ccccc3)c2)c1` (stereo unspecified), the inhibition is -0.63%.

Turning to `O=C(NC(=S)N1CCN(Cc2ccccc2)CC1)c1ccccc1`, the inhibition was 14.1%.

`O=C(N/N=C/c1ccccc1O)/C(=C/c1ccccc1)CCO`: the inhibition was 97.6% (active).

`O=C(Nc1ccc(N2C(=O)c3cccc4cccc(c34)C2=O)cc1)c1ccc(N2CCCCC2)c([N+](=O)[O-])c1`: the inhibition was 75% (active).

Take `CN(C)c1ccc(/C=C2\NC(=S)N(Cc3ccccc3)C2=O)cc1`: the inhibition is 96.8% (active).

Consider `Cc1ccc(NC(=O)c2csc3c2CCCC3)cc1`, for which the inhibition was 12.4%.

`C=C(C)c1cccc(C(C)(C)NC(=O)NCCN(CC)CC)c1`: the inhibition was 4.54%.

Turning to `O=C(CP(=O)(c1ccccc1)c1ccccc1)N1CCOCC1`, the inhibition was -9.31%.

Take `O=C(/C=C/c1cccc([N+](=O)[O-])c1)NCCSCc1ccco1`: the inhibition is 59.6% (active).

As to `Nc1c(NCCc2ccccc2)c2ccccc2oc1=O`, the inhibition was -2.7%.

For the compound `COc1ccc(C2=NN(c3nc4ccccc4s3)C(=O)C2)cc1`, the inhibition was -7.22%.

With `COc1ccccc1NC(=O)CCSc1nnc(-c2ccc(O)cc2)o1`, the inhibition was -3.54%.

As for `O=C(N1CCCCC1)N1CCN(C(=O)N2CCCCC2)CC1`, the inhibition is -3.35%.

With `Cn1c(=O)c2c(ncn2CC(=O)N2CCN(c3ccccc3)CC2)n(C)c1=O`, the inhibition is -3.01%.

Consider `N#CCSc1nn(-c2ccc(F)cc2)c(=S)s1`, for which the inhibition was -4.75%.

Take `COc1cccc(NC(=O)c2nn(-c3ccc(OC)cc3OC)c(=O)c3ccccc23)c1`: the inhibition is -3.79%.

For `CS(=O)(=O)Nc1ccc(C2=NN(S(C)(=O)=O)C(c3cccs3)C2)cc1` (stereo unspecified), the inhibition is 0.6%.

Turning to `COc1ccc(NC(=O)CN(C)CC(=O)Nc2cccc(C(F)(F)F)c2)cc1`, the inhibition is 6.17%.

In the case of `CC(C)(C)C(=O)CN1C2=NCCN2c2ccccc21`, the inhibition is -5.39%.

As to `Cc1onc(-c2ccccc2)c1C(=O)NNC(=S)NC(=O)c1ccc(F)cc1`, the inhibition is -0.74%.

For the compound `CC(C)c1nc2sc3c(c2c(=O)n1N)CC(C)(C)OC3`, the inhibition was -0.56%.

Take `CCOc1ccccc1NC(=O)Nc1cc(OC)ccc1OC`: the inhibition is -3.92%.

Consider `Cc1ccccc1CSCCNC(=O)c1ccc(Cl)c(S(=O)(=O)N2CCOCC2)c1`, for which the inhibition is 25.1%.

As for `COC(=O)c1c(NC(=O)CN2C(=O)NC(CCc3ccccc3)C2=O)sc2c1CCCCC2` (stereo unspecified), the inhibition is 28.1%.

As for `CC(C)OCCCNC(=O)c1ccc(C2SCC(=O)N2Cc2ccco2)cc1` (stereo unspecified), the inhibition was -3.9%.

As to `COc1ccc(CCN2C(=O)c3[nH]nc(-c4ccccc4O)c3C2c2ccc(C)cc2)cc1OC` (stereo unspecified), the inhibition was 75% (active).

Turning to `CCOC(=O)N1CCN(C(=O)C2CCN(S(C)(=O)=O)CC2)CC1`, the inhibition is -5.19%.

Turning to `O=C(Nc1nc(-c2ccc(-c3ccccc3)cc2)cs1)c1cnccn1`, the inhibition is 47.8%.

As for `S=C(c1ccc(-c2ccccc2)o1)N1CCCCC1`, the inhibition is 12.2%.

Take `CCOC(=O)Cc1csc(NC(=O)CSc2nc(C)cc(=O)[nH]2)n1`: the inhibition is -12.1%.

For the compound `COc1cc(OC)c(C(=O)Nc2ccc(N(C)C)cc2)cc1OC`, the inhibition was 3.39%.

As for `COc1ccc(CCNC(=O)CC2SC(=Nc3cc(C)cc(C)c3)NC2=O)cc1OC` (stereo unspecified), the inhibition is 1.72%.

As for `CNC(=O)NC(=O)CSc1nnc(-c2ccc(F)cc2)n1CC1CCCO1` (stereo unspecified), the inhibition was -2.36%.

`CSCC(=O)N1CCCC(C(=O)c2cc(F)ccc2F)C1` (stereo unspecified): the inhibition was -4.01%.

Take `COc1ccc(NC(=O)c2sc(N)nc2-c2ccccc2)cc1`: the inhibition was 2.6%.

On to `COC(=O)NNC1=CC(=O)CC(C)(C)C1`, for which the inhibition is -0.84%.

For the compound `Cc1cc(N2CCN(S(=O)(=O)c3ccc(C)c(C)c3)CC2)c2ccccc2n1`, the inhibition is 98.6% (active).
